Assay outcomes deposited in PubChem BioAssay by National Center for Advancing Translational Sciences (NCATS).
TDP1 cell CPT: qHTS for Inhibitors of human tyrosyl-DNA phosphodiesterase 1 (TDP1): qHTS in cells in presence of CPT; AID 686979, 2013; chicken DT40 Tdp1-/-;hTDP1 cells + 20 nM CPT, ATP luminescence, 48 h; Potency, µM (titrated, usually from 46.2 µM), actives largely listed as inhibitors; 420,000 tested, 12% active; note: nearly all actives have a fitted effect of over 55% in size
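Chicken DT40 Tdp1-/- cells complemented with human TDP1, 400 cells/well, exposed to compounds plus 20 nM camptothecin for at least 48 h at 37 C; viability read as ATP content by CellTiter-Glo luminescence.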
TDP1 cell noCPT: qHTS for Inhibitors of human tyrosyl-DNA phosphodiesterase 1 (TDP1): qHTS in cells in absence of CPT | Potency, µM (series often up to 46.2 µM), hits mostly inhibitors | AID 686978, 2013 | 420,000 tested, 15% active | DT40 Tdp1-/- hTDP1 cells, no CPT, ATP luminescence, 48 h; note: nearly all actives have a fitted effect of over 55% in size
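Seeded 400 DT40-hTDP1 cells/well (vehicle DMSO, no 20 nM CPT); pinned compounds; ≥48 hr at 37 °C; CellTiter-Glo luminescence as viability measure.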
HT1080NT lethal: qHTS for induction of synthetic lethality in tumor cells producing 2HG: qHTS for the HT-1080-NT fibrosarcoma cell line; HT-1080-NT fibrosarcoma viability, CellTiter-Glo ATP luminescence, 48 h; Potency, µM (highest dose often 46.1 µM), most hits filed as cytotoxic; 360,000 tested, 1.6% active; AID 686970, 2013;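 note: NT is the 2HG producing partner of a matched IDH1 knockdown line; nearly all actives have a fitted effect of over 55% in size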
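Viability of the 2HG-overproducing fibrosarcoma line after 48 hours of compound exposure at 37 degrees C was determined by luminescence with CellTiter-Glo, and concentration-effect curves were then fitted and categorized.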
IL-1B inflam inh: qHTS for Inhibitors of Inflammasome Signaling: IL-1-beta AlphaLISA Primary Screen. THP-1 LPS/ATP IL-1B secretion, AlphaLISA, 16 h; hits give low values. activity change, % at 57.5 µM. 360,000 tested, 4.7% active; in the data active = activity change below about -50%; inconclusive = mostly about -30% to -49%
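THP-1 cells pretreated 1 hr with compounds (up to 57.5 uM final), then stimulated with LPS (250 ng/mL final) plus ATP (1.25 mM final); secreted IL-1B measured by AlphaLISA after 16 hr, decreased signal indicating inhibition.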
HT1080 IDH1KD tx: qHTS for induction of synthetic lethality in tumor cells producing 2HG: qHTS for the HT-1080-IDH1KD cell line | HT-1080 IDH1 knockdown viability, ATP luminescence, 48 h | Potency, µM (doses to about 46.1 µM), actives largely listed as cytotoxic | 360,000 tested, 2% active | AID 686971, 2013
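IDH1KD HT-1080 cells, 750/well, RPMI + 5% FBS; compound pinned after 2 h settling; 48 h, 37 °C; CellTiter-Glo luminescence; % activity normalised to DMSO and no-cell wells; curves fitted, classed by r2 and efficacy.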
A number is an active result; . = inactive; ? = inconclusive; / = not tested or not shown; ! = not confirmed by another sample. Shown are actives, neighbours in structure and some others; about 19% of the full set was active somewhere. Unless noted, calls come from the whole dose curve; as a rule, active = well fitted curve in the direction sought with a large enough effect; inconclusive = small, poorly fitted or top-dose-only effect, or another doubt; inactive = no such curve, though single readings can be large; an effect the other way counts as inactive or inconclusive.

SMILES	TDP1 cell CPT	TDP1 cell noCPT	HT1080NT lethal	IL-1B inflam inh	HT1080 IDH1KD tx
CCOC(=O)[C@]12Cc3ccc(C)cc3[C@H]1N(C1CCCCC1)C(=O)c1cc(OC)ccc12	2.9µM	2.9µM	4.1µM	-116	3.3µM
COc1ccc(NC(=O)CCOc2cc(C)ccc2C)cc1S(=O)(=O)N1CCCCC1	?	21µM	.	-54	.
CCOC(=O)CC(NC(=O)C(Cc1ccc(N(CCCl)CCCl)cc1)NC(C)=O)C(=O)OCC (stereo not drawn)	1.5µM	0.52µM	?	-79	?
CCN(CC)c1ccc(CN2CC=C(c3ccc(F)cc3)CC2)cc1	18.4µM	18.4µM	?	.	?
CCCC[C@@H](C)C[C@@H](C)C(=O)N(C)[C@@H](CC(C)C)C(=O)N[C@H](C(=O)N(C)[C@H](C(=O)N1C[C@@H](O)C[C@H]1C(=O)N1C(=O)C=C[C@@H]1C)C(C)C)C(C)OC(C)=O (stereo partly drawn)	0.037µM	0.0065µM	0.029µM	-113	0.12µM
Cc1ccc2c(c1)Oc1ccccc1N=C2	.	?	.	.	.
OC[C@H]1OC(O)C[C@@H](O)[C@@H]1O (stereo partly drawn)	.	.	?	.	.
CC(=O)OCC(=O)[C@H]1CC[C@H]2[C@@H]3CC[C@H]4C[C@H](O)CC[C@]4(C)[C@H]3C(=O)C[C@]12C	.	.	.	.	.
CC(=O)[C@H]1CC[C@H]2[C@@H]3CC[C@H]4C[C@H](O)CC[C@]4(C)[C@H]3C(=O)C[C@]12C	?	11.9µM!	.	.	.
NC(=O)CSP(=O)(c1ccccc1)c1ccccc1	.	.	.	.	.
Cc1cccc(-n2c(=O)c3c(c4cc(C)ccc4n3C)n(CC(=O)Nc3ccc(C)c(C)c3)c2=O)c1	.	?	/	/	/
COc1cc(CC(C)N)c(OC)cc1I (stereo not drawn)	.	?	.	?	.
COC(=O)C1=C(c2ccc(C(C)=O)cc2)C[C@@H]2CC[C@H]1N2C(=O)NCCCOC(C)C	.	.	.	.	.
CCOC(=O)C1(CCc2ccccc2)CCN(Cc2cccc3cnccc23)CC1	?	?	?	-111.0	?
O=C(NCc1ccco1)c1ccc(Cn2c(=O)c3ccccc3n(Cc3cccc(F)c3)c2=O)cc1	?	?	.	.	.
COC(=O)C1=C(c2ccc(Cl)c(C(F)(F)F)c2)C[C@@H]2CC[C@H]1N2C(=O)NCCOc1ccccc1	?	16µM	?	-81	.
COC(=O)C1=C(c2ccc(Cl)c(C(F)(F)F)c2)C[C@@H]2CC[C@H]1N2C(=O)NCCO	.	.	.	.	.
C[C@H]1C/C=C/[C@H]2[C@H](O)[C@H](C)[C@@](C)(O)[C@H]3[C@H](Cc4ccccc4)NC(=O)[C@]32[C@H](O)/C=C/[C@](C)(O)C1	3.66µM	8.2µM	.	.	?
O=c1c2ccccc2nc(-c2ccccc2)n1-c1cccc(O)c1	?	?	.	.	.
CC(=O)C1CCC2C3CCC4CC(O)CCC4(C)C3CC(O)C12C (stereo not drawn)	.	.	/	/	/
COc1ccc(CN2CC=C(c3ccc(F)cc3)CC2)cc1Br	?	29.1µM	.	.	.
O=c1[nH]c2ccccc2n1C1CCN(C(c2ccccc2OC(F)(F)F)c2nnnn2Cc2ccccc2)CC1 (stereo not drawn)	10µM	10µM	26µM	.	?
CCN1CCN(c2ccc(NC(=O)C(C)C)cc2Cl)CC1	.	.	.	.	.
O=c1c2ccccc2nc(-c2ccc([N+](=O)[O-])cc2)n1-c1ccccc1	.	.	.	.	.
COC(=O)C1=C(c2c(C)noc2C)C[C@@H]2CC[C@H]1N2C(=O)NCCOc1ccccc1	.	.	.	.	.
SMILES	TDP1 cell CPT	TDP1 cell noCPT	HT1080NT lethal	IL-1B inflam inh	HT1080 IDH1KD tx
CC(C)(C)OC(=O)N1CCC(c2c(C(=O)N3CCN(Cc4ccccc4)CC3)cnn2-c2ccc(Cl)cc2)CC1	26µM	21µM	/	/	/
N#Cc1ccc(CN2CC[C@@]3(CCCN(C(=O)Oc4ccccc4)C3)C2)cc1	.	?	/	/	/
O=c1c2ccccc2nc(Cc2ccccc2)n1-c1ccc(O)cc1	?	?	.	.	.
C[N@+]12CCCC[C@@H]1CCC(=C(c1cccs1)c1cccs1)C2	26.6µM	18.8µM	/	/	/
C[C@H](CN1CCOCC1)C(C(=O)N1CCCC1)(c1ccccc1)c1ccccc1	?	42µM	/	/	/
CCCCC(=O)N/N=C/c1c(O)n(CC)c(=S)[nH]c1=O	.	.	.	.	.
CCCCCCCCCCCCCCCC(=O)O[C@@H]1[C@@H](O)[C@@H](O)[C@@H]([C@H](NC(=O)[C@@H]2C[C@@H](CCC)CN2C)[C@H](C)Cl)O[C@@H]1SC	23.7µM	?	/	/	/
CCCCCn1c(NC(=O)c2ccco2)c(C(=O)OCC)c2nc3ccccc3nc21	21µM	16µM	9.2µM	-101	12µM
O=C1/C(=C\c2ccccc2)C2OCC=C3CN4CCC56c7ccccc7N1C5C2C3CC46 (stereo not drawn)	20.6µM	?	.	.	.
Cc1cc(Oc2cc(NN3CCCCC3)c([N+](=O)[O-])cc2[N+](=O)[O-])ccc1[N+](=O)[O-]	?	?	.	.	.
CC(NS(=O)(=O)OCC(Cl)(Cl)Cl)c1ccccc1 (stereo not drawn)	.	.	.	.	.
Cc1cc(S(=O)(=O)NC(C)C)ccc1OCC(=O)N1CCN(Cc2ccc3c(c2)OCO3)CC1	16.4µM	?	?	.	?
Cc1cccc(Cc2cnc(NC(=O)c3ccc4c(c3)CC(c3ccccc3)OC4=O)s2)c1 (stereo not drawn)	26µM	21µM	/	/	/
COC(=O)C1=C(c2ccc(F)cc2OCc2ccccc2)C[C@@H]2CC[C@H]1N2C(=O)NCc1ccccc1Br	?	16µM	.	.	.
CC(C)(C)c1ccc(CSc2cnn(C(C)(C)C)c(=O)c2Cl)cc1	0.16µM	0.033µM	.	.	.
Cc1c(P(=S)(c2ccccc2)c2ccccc2)[n+]2ccccc2n1C	5.8µM	4.1µM	.	.	.
CCCCn1c(O)c(C(C)=Nc2cccc(C(=O)O)c2)c(=O)[nH]c1=O	.	.	.	.	.
Cc1cc(NC(=O)CCl)no1	13µM	18µM	?	-100	?
C=C1C(C)C2C(Cc3ccccc3)NC(=O)C23C(OC(C)=O)C=CC(C)(O)CC(C)CC=CC3C1O (stereo not drawn)	0.461µM	0.731µM	.	.	?
C=C1[C@@H](C)[C@H]2[C@H](Cc3ccccc3)NC(=O)[C@]23OC(=O)/C=C/[C@H](O)CCC[C@@H](C)C/C=C/[C@H]3[C@@H]1O	1.84µM	0.651µM	1.3µM	.	0.731µM
CCOC(=O)c1cccc(C2=C(CNC(=O)c3ocnc3C)[C@H]3CC[C@@H](C2)N3Cc2ccccc2)c1	.	?	.	.	.
